# According to the supplement of paper PMC6992640:
# ± gives the standard deviation of the averaged measurements.
# Columns and labels:
# Assay in all cases: cell viability (% of vehicle); higher = less cytotoxic
# HCI01 [1] = cells of a triple-negative basal-like breast cancer xenograft; conditions: 1 µM; 72 h
# UCD52 [2] = cells of a triple-negative basal-like breast cancer xenograft; conditions: 1 µM; 72 h
# WHIM2 [3] = cells of a triple-negative basal-like breast cancer xenograft; conditions: 1 µM; 72 h
# WHIM30 [4] = cells of a triple-negative basal-like breast cancer xenograft; conditions: 1 µM; 72 h
# HCI01 [5] = conditions: 10 µM; 72 h
# HCI03 = cells of an ER-positive luminal breast cancer xenograft; conditions: 10 µM; 72 h
# HCI09 = cells of a triple-negative luminal androgen receptor type breast cancer xenograft; conditions: 10 µM; 72 h
# HCI11 = cells of an ER-positive luminal breast cancer xenograft; conditions: 10 µM; 72 h
# HCI13 = cells of an ER-positive luminal breast cancer xenograft; conditions: 10 µM; 72 h
# HCI16 = cells of a triple-negative basal-like breast cancer xenograft; conditions: 10 µM; 72 h
# UCD52 [6] = conditions: 10 µM; 72 h
# WHIM2 [7] = conditions: 10 µM; 72 h
# WHIM30 [8] = conditions: 10 µM; 72 h
SMILES,cell viability (HCI01 [1]),cell viability (UCD52 [2]),cell viability (WHIM2 [3]),cell viability (WHIM30 [4]),cell viability (HCI01 [5]),cell viability (HCI03),cell viability (HCI09),cell viability (HCI11),cell viability (HCI13),cell viability (HCI16),cell viability (UCD52 [6]),cell viability (WHIM2 [7]),cell viability (WHIM30 [8])
COC(=O)c1ccc2c(c1)NC(=O)C2=C(Nc1ccc(N(C)C(=O)CN2CCN(C)CC2)cc1)c1ccccc1 [Nintedanib (BIBF 1120)],83.1,46,46.6,51.2,70.5 ± 19,63.6,51.4 ± 46,59,71.2 ± 12,85.5,34.9 ± 2.4,65.2 ± 15,47 ± 11
Cc1cc(Nc2ncc(Cl)c(Nc3ccccc3S(=O)(=O)C(C)C)n2)c(OC(C)C)cc1C1CCNCC1,76.4,45.8,63.1,47.9,34.4 ± 7.6,37.8,17.5 ± 1.3,29.3,27.6 ± 17,44.6,24.86 ± 0.13,45.5 ± 4.4,29.3 ± 1.2
Cc1ccc(C(=O)N(CCCN)C(c2nc3cc(Cl)ccc3c(=O)n2Cc2ccccc2)C(C)C)cc1 (configuration not stated),98.7,47.7,62.5,78,34.6 ± 0.75,41.2,22.4 ± 2.7,56.8,38.3 ± 4,45.5,122 ± 8.3,34.8 ± 0.98,39.8 ± 4
CNCCCC12CCC(c3ccccc31)c1ccccc12.Cl [Maprotiline HCl],90.9,81.1,93.2,83.3,89.8 ± 4.9,75.5,56.8 ± 21,78.4,107.1 ± 0.46,80.2,35.4 ± 2.8,66.6 ± 10,44.8 ± 30
COc1cc(C(=O)O)ccc1NC(=O)C1NC(CC(C)(C)C)C(C#N)(c2ccc(Cl)cc2F)C1c1cccc(Cl)c1F (configuration not stated),95.1,89.1,99.1,91.3,63.9 ± 30,143,37.1 ± 9.3,118,60.9 ± 7.6,97.1,101 ± 6.1,44.9 ± 8.6,102 ± 14
CC(C)C[C@H](NC(=O)[C@H](Cc1ccccc1)NC(=O)c1cnccn1)B(O)O [Bortezomib],32.8,21.6,24.9,24,–,–,–,–,–,–,–,–,–
CC(C)C(=O)OCC(=O)[C@@]12O[C@H](C3CCCCC3)O[C@@H]1C[C@H]1[C@@H]3CCC4=CC(=O)C=C[C@]4(C)[C@H]3[C@@H](O)C[C@@]12C [Ciclesonide],115,127,81.6,145,67.6 ± 23,76.3,50.6 ± 24,90.1,48.9 ± 2.2,122,46.7 ± 24,36 ± 1.9,100 ± 16
CCCCCOc1ccc(-c2ccc(-c3ccc(C(=O)N[C@H]4C[C@@H](O)[C@@H](O)NC(=O)[C@@H]5[C@@H](O)[C@@H](C)CN5C(=O)[C@H]([C@@H](C)O)NC(=O)[C@H]([C@H](O)[C@@H](O)c5ccc(O)cc5)NC(=O)[C@@H]5C[C@@H](O)CN5C(=O)[C@H]([C@@H](C)O)NC4=O)cc3)cc2)cc1 [Anidulafungin],100,82.5,82.8,72.2,45 ± 2.3,67.5,40.3 ± 15,92.4,58.3 ± 5.8,55.2,47.7 ± 8.9,67.4 ± 5.7,112 ± 16
COCCn1c2c([n+](Cc3cnccn3)c1C)C(=O)c1ccccc1C2=O.[Br-],29.6,21.3,21.1,27,85.5 ± 29,48.3,28.3 ± 3.6,60.2,68.9 ± 8.8,82.5,53.9 ± 8.2,55.5 ± 2.3,62.3 ± 5.1
Cc1c(Cl)cccc1Nc1ccccc1C(=O)O [Tolfenamic Acid],95.9,102,106,92.6,100 ± 30,118,80.6 ± 9.7,91.9,71.1 ± 33,103,70.7 ± 3.2,41.7 ± 14,77.7 ± 3.3
Cc1cc(-n2c(=O)[nH]c(=O)n(C)c2=O)ccc1Oc1ccc(SC(F)(F)F)cc1 [Toltrazuril],90.8,97.6,105,90.8,75.8 ± 1.2,132,61.9 ± 18,84,117 ± 11,115,79.5 ± 4.9,41.3 ± 3.9,98.6 ± 14
CN1CCN(c2ccc(C(=O)/N=c3\[nH][nH]c4ccc(Cc5cc(F)cc(F)c5)cc34)c(NC3CCOCC3)c2)CC1 [Entrectinib],92.3,72.6,81.7,71.9,28.2 ± 2.5,59.8,22.8 ± 0.65,48.9,41 ± 5.5,58.5,36.98 ± 0.05,42.6 ± 4.1,41.8 ± 12
CCCCCCCCOc1ccccc1C(=O)Nc1ccc(C(=O)OCC[N+](C)(CC)CC)cc1.[Br-] [Otilonium Bromide],91.3,100,105,90.7,51.9 ± 1.6,110,37.4 ± 9.3,77.9,42.9 ± 2.6,81.7,63.47 ± 0.62,37.7 ± 9.5,98.3 ± 10
COc1ccc2c(O[C@H]3CC4C(=O)N(C)CCCC/C=C\[C@H]5C[C@@]5(C(=O)NS(=O)(=O)C5CC5)NC(=O)[C@@H]4C3)cc(-c3nc(C(C)C)cs3)nc2c1C (some centres not stated) [Simeprevir],104,90.4,106,86.7,29.8 ± 3.8,39.5,20.8 ± 2.6,72.7,38.5 ± 3.4,28.7,32.64 ± 0.11,39 ± 3.6,28.5 ± 2.1
Cc1ccc(-n2[nH]c(C)c(NN=C3C=CC=C(c4cccc(C(=O)O)c4)C3=O)c2=O)cc1C [Eltrombopag],85.8,94.6,101,96.2,28.3 ± 15,94.9,20.5 ± 4.7,60.9,54.9 ± 3,125,57 ± 2.9,37.8 ± 14,–
COc1ccccc1OCCNCC(O)COc1cccc2[nH]c3ccccc3c12 (configuration not stated) [Carvedilol],92.5,99.9,91.3,111,97.88 ± 0.3,69.9,75.9 ± 8.1,88.7,123.82 ± 0.064,127,44 ± 1.3,46.1 ± 3.3,102.1 ± 0.59
CC(C)Nc1cc(-c2c[nH]c(C(=O)NC(CO)c3cccc(Cl)c3)c2)c(Cl)cn1 (configuration not stated),84.8,59.1,72.7,78.4,39 ± 8.9,135,36.8 ± 21,81.7,43.5 ± 2.5,106,56.5 ± 4,45.3 ± 6.3,104 ± 10
Cl.Cl.Fc1ccc(C(c2ccc(F)cc2)N2CCN(CC=Cc3ccccc3)CC2)cc1 [Flunarizine 2HCl],106,94.1,101,88.9,106 ± 20,82.4,82.2 ± 42,96.5,75.4 ± 9.1,106,46.7 ± 2.5,38.9 ± 12,87.3 ± 8.5
Clc1ccc(COC(Cn2ccnc2)c2ccc(Cl)cc2Cl)cc1.O=[N+]([O-])O (configuration not stated) [Econazole nitrate],101,92,115,92.7,33.7 ± 2,88.1,27.3 ± 11,116,36.3 ± 1.7,105,54 ± 2.1,45.3 ± 14,90.6 ± 24
COc1cc2ncnc(Nc3ccc(F)c(Cl)c3)c2cc1NC(=O)C=CCN1CCCCC1,70.8,40,43.9,54.6,34.5 ± 3.5,49.8,22.3 ± 1.4,57,24.6 ± 15,55.1,29.7 ± 2.9,43.9 ± 9.3,47.4 ± 1.6
Cc1nc(Nc2ncc(C(=O)Nc3c(C)cccc3Cl)s2)cc(N2CCN(CCO)CC2)n1,78.6,39.7,67.7,55.6,59.7 ± 21,53.7,53.2 ± 2.6,60.3,40.2 ± 3.5,40.5,39.3 ± 3.5,39.3 ± 3.4,57.8 ± 1.2
CC(NCCCc1cccc(C(F)(F)F)c1)c1cccc2ccccc12.Cl (configuration not stated) [Cinacalcet HCl],94.5,85.7,76.7,81.6,38.8 ± 2.6,46.8,21.6 ± 4.7,64.8,43.3 ± 2.8,43.6,29.6 ± 2.4,43.2 ± 5.7,27.6 ± 1.3
CCCCCCCCCCCCCCCCOP(=O)([O-])OCC[N+](C)(C)C [Miltefosine],89.6,101,85.8,92.6,98.9 ± 9.1,108,87.7 ± 30,107,33.2 ± 0.37,82.1,77.6 ± 9.7,38.2 ± 14,58.56 ± 0.43
CC(C)COc1ccc(CNC(=O)N(Cc2ccc(F)cc2)C2CCN(C)CC2)cc1 [Pimavanserin],93.5,83.6,103,88,98.1 ± 1.5,111,56.7 ± 18,81,171 ± 10,87.3,46.4 ± 3.1,43.7 ± 2.7,83.5 ± 3.7
CCOC(=O)C1=C(COCCN)NC(C)=C(C(=O)OC)C1c1ccccc1Cl.O=S(=O)(O)c1ccccc1 (configuration not stated) [Amlodipine Besylate],93.3,97.5,107,88.5,94.062 ± 0.027,115,63.8 ± 45,110,97.8 ± 2.3,102,50 ± 3.2,37 ± 1.7,81.2 ± 8.3
CNCCC(Oc1cccc2ccccc12)c1cccs1.Cl (configuration not stated) [Duloxetine HCl],85.4,95.4,91.1,79.7,87.3 ± 6.3,106,55.9 ± 34,70.8,112 ± 11,66.6,30.9 ± 1.8,38.5 ± 0.71,80.9 ± 9.8
CCCSc1nc(NC2CC2c2ccc(F)c(F)c2)c2nnn(C3CC(OCCO)C(O)C3O)c2n1 (configuration not stated) [Ticagrelor],97.8,91,89.7,75.5,41.1 ± 38,122,47.6 ± 30,80.5,46.1 ± 3.6,80,64.95 ± 0.47,41.2 ± 12,97.7 ± 5.2
CCCCc1oc2ccc(NS(C)(=O)=O)cc2c1C(=O)c1ccc(OCCCN(CCCC)CCCC)cc1.Cl [Dronedarone HCl],110,86.5,106,76.2,29.3 ± 12,48,24.4 ± 12,66.1,34.9 ± 1.1,46.6,30.9 ± 5.9,40.9 ± 14,33.3 ± 5.1
CC1(C)Cc2c(-c3ccccc3)c(-c3ccc(Cl)cc3)c(CC(=O)O)n2C1 [Licofelone],125,103,90.3,97.1,46.1 ± 16,99.4,31.5 ± 2.2,90.2,84.6 ± 0.91,89.5,86.3 ± 4,47.3 ± 7,88.4 ± 11
